PubChem BioAssay (NCI)
About 79,000 compounds went through this panel and 15% of them were active in at least one assay; those are over-represented in the sample as a whole. Values without a mark were called inactive. Active and inactive are the calls of the source. Cut-off read from the data, not from the text of the source: active = growth inhibition above about 70%; inactive = the rest.

Experiments:
[1] = NCI Yeast Anticancer Drug Screen. Data for the rad50 strain (AID 155);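 note: 0% = growth of vehicle-only cultures of the same strain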; conditions: S. cerevisiae rad50 strain growth inhibition; at 50.0 µM; active compounds read high
Method in brief: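 A DNA repair-deficient yeast mutant serves as the test organism; compound-induced growth inhibition is calculated against vehicle-treated cells.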

[2] = NCI Yeast Anticancer Drug Screen. Data for the mec2-1 strain (AID 157); conditions: S. cerevisiae mec2-1 strain, at 50.0 µM, active compounds read high
Method in brief: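 Strain: mec2-1 (DNA repair/cell cycle alteration). Compound exposure, then growth measured; inhibition expressed relative to vehicle.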

[3] = NCI Yeast Anticancer Drug Screen. Data for the sgs1 mgt1 strain (AID 161);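 note: 0% = growth of cultures given vehicle only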; conditions: S. cerevisiae sgs1 mgt1 strain, at 50.0 µM, active compounds read high
Method in brief: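 Read-out: growth inhibition vs vehicle controls. Cells: mutant yeast strain deficient in DNA damage repair.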

[4] = NCI Yeast Anticancer Drug Screen. Data for the cln2 rad14 strain (AID 165);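 note: 0% = growth equal to vehicle treated cultures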; conditions: S. cerevisiae cln2 rad14 strain, at 50.0 µM, active compounds read high
Method in brief: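 Compounds are applied to the cln2 rad14 yeast strain, and growth is then compared with that of vehicle-treated cultures to give inhibition.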

[5] = NCI Yeast Anticancer Drug Screen. Data for the bub3 strain (AID 167); conditions: S. cerevisiae bub3 mutant strain, at 50.0 µM, active compounds read high
Method in brief: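 Inhibition values come from growth of compound-treated mutant yeast normalised to vehicle-treated controls.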

[6] = NCI Yeast Anticancer Drug Screen. Data for the mlh1 rad18 strain (AID 175); conditions: S. cerevisiae mlh1 rad18 strain growth inhibition; at 50.0 µM; active compounds read high
Method in brief: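 Read-out is yeast growth inhibition, calculated against vehicle-only controls. The compound was applied to a strain engineered with DNA damage repair alterations.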

Row | SMILES | growth inhibition [1] [%] | growth inhibition [2] [%] | growth inhibition [3] [%] | growth inhibition [4] | growth inhibition [5] [%] | growth inhibition [6] [%]
1 | COC1CC2CC1C1COCC21 (stereo unspecified) | 7.15 | -4.05 | -19.9 | -12.4% | -12.4 | -7.6
2 | CC(=O)Oc1ccc(OC(C)=O)c2c(OC(C)=O)ccc(OC(C)=O)c12 | 0.45 | 2.15 | 1.55 | -10.3% | 53.8 | -6.8
3 | CC(=O)c1cccc(OC(=O)c2ccccc2)c1 | 23.5 | 8.3 | 35 | 10.7% | 45.1 | 30.8
4 | CN(C)CC1CCC2=C(C1=O)C(c1ccccc1)C1=C(CCC(CN(C)C)C1=O)O2 (stereo unspecified) | 1.55 | 2.1 | -1.7 | 13.4% | 4.3 | 3.7
5 | O=C(NC(=O)c1cn(CCN(CCO)C(=O)NCCCCCCNC(=O)N(CCO)CCn2cc(C(=O)NC(=O)OCc3ccccc3)c(=O)[nH]c2=O)c(=O)[nH]c1=O)OCc1ccccc1 | -2.5 | 7.05 | -18.9 | -23.9% | 0.9 | -17.9
6 | CCOC(=O)C(=O)C(/C(=N/N(C)C)C(=O)Nc1ccc(C)cc1C)c1nc2ccccc2[nH]c1=O (stereo unspecified) | -21.7 | -22.1 | 3.8 | 11.7% | 1 | 12.5
7 | O=c1[nH]c2cccccc-2c1-c1nc2ccccc2[nH]1 | 40.6 | 15.2 | 33.6 | 19.5% | 16.7 | 8.95
8 | NC(=O)N1CCCC1=O | -18.4 | -18.9 | -20.8 | -8.5% | -11.3 | -20.9
9 | CCCC(=O)Nc1ccccc1OC | 12.8 | 12.7 | 9.2 | 11.9% | 24.4 | -0.75
10 | O=c1onc2c3ccccc3ncn12 | 15.2 | 7.6 | -21.2 | -11.4% | -8.6 | 0.65
11 | C[C@]12CC[C@@H]3c4ccc(OP(=O)(O)O)cc4CC[C@H]3[C@@H]1CCC2=O | -7 | 4.9 | -22.7 | -23.9% | -24.6 | -14.1
12 | Cc1cc2ncn(CO)c2cc1C | -4.5 | -0.2 | 18.8 | -7.4% | 20 | 0.75
13 | COC(=O)C(N)Cc1ccc(OCc2ccccc2)cc1 (stereo unspecified) | -0.8 | 5.2 | -2.25 | -4.25% | 24.4 | -5.35
14 | CCC(CC)COC(=O)CC(C)=O | 18.2 | 52.9 | 6.9 | 86.8% (active) | 28.2 | 33.4
15 | COC(CCCl)c1ccc(C)cc1 (stereo unspecified) | -9.4 | -66.4 | -24 | 3.8% | -29.9 | 1.8
16 | CCN(CC)CCC(O)(Cc1ccccc1)c1cccc(Cl)c1 (stereo unspecified) | 21.6 | 7.95 | 5.75 | -67.5% | 16.6 | 21.4
17 | O=c1[nH]c(=O)n(C2OC(CO)C(O)C2O)cc1I (stereo unspecified) | -10.2 | -9.95 | -6.9 | 15.2% | 5.6 | -13.8
18 | CC(C)c1ccc(/C=C/C(=O)c2ccc(F)cc2)cc1 | 14.6 | 13.5 | 16.5 | 10.1% | 5.05 | 17.6
19 | N#Cc1c(N)nc(N)nc1Nc1ccc(Cl)cc1 | 13.6 | -8.7 | 9.25 | 26.9% | -5.8 | 25.6
20 | CCCCCCCOCC(=O)OC | 3.6 | -0.7 | 2 | -21.2% | 10.2 | 1.45
21 | CC1(Cc2ccccc2)NC(=S)NC1=O (stereo unspecified) | -1.25 | -10.8 | -9.9 | 5.75% | -1.7 | -7.35

Row | SMILES | growth inhibition [1] [%] | growth inhibition [2] [%] | growth inhibition [3] [%] | growth inhibition [4] | growth inhibition [5] [%] | growth inhibition [6] [%]
22 | N#CCCOC1C(OCCC#N)C(OCCC#N)C(OCCC#N)C(OCCC#N)C1OCCC#N (stereo unspecified) | -14.2 | -23.1 | 8 | 17.7% | 28.2 | 16.1
23 | O=C1C=CC(=O)N1n1c(-c2ccccc2)n[nH]c1=O | 4.05 | -15.6 | -16.9 | -2.8% | -8 | -53.6
24 | CC1(C)[C@H]2CC[C@@]1(C)C(=O)[C@H]2[N+](=O)[O-] | 4.25 | -20.2 | -1.8 | 7.85% | -9.15 | 8.75
25 | O=[N+]([O-])c1ccc(N2CCN=N2)cc1 | -24.2 | -14.6 | -15.2 | 2.35% | -14.2 | -6.75
26 | CCOc1ccc(N2C(C#N)c3ccccc3OC2c2ccccc2O)cc1 (stereo unspecified) | 3.65 | 46.1 | 18.6 | -5.2% | 32.5 | 11.6
27 | CCNCC(=O)Nc1ccccc1C(=O)OCC | -2.7 | 14 | 0.2 | -22.5% | 8.6 | 10.1
28 | Cc1cc([N+](=O)[O-])ccn1 | -15.2 | 1.1 | -18.1 | -4.5% | -6.15 | -9.9
29 | CCc1c(C(=O)OC)c(C(=O)OC)c(-c2ccc(C)cc2)n1CCn1c(CC)c(C(=O)OC)c(C(=O)OC)c1-c1ccc(C)cc1 | -0.55 | 0.3 | -26.1 | -0.6% | -3.15 | 17.9
30 | Clc1cc(OC2C3CC4CC(C3)CC2C4)nc(Cl)n1 (stereo unspecified) | 8.45 | 1.45 | 27.7 | -1.1% | 16.3 | 65.8
31 | O=[N+]([O-])c1ccc(/C=N/C(/N=C/c2ccc([N+](=O)[O-])cc2)c2ccc([N+](=O)[O-])cc2)cc1 | 8.05 | -6.25 | 6.35 | 1.55% | -4.05 | 23.9
32 | CCOC(=O)CCc1c[nH]c2ccccc12 | -12.3 | -17.1 | -9.9 | -9.85% | 0.2 | -3.5
33 | O=C(O)/C=C/C(=O)Nc1ccccc1NC(=O)/C=C/C(=O)O | 15.2 | 16.2 | 31.2 | 27.8% | 19.9 | -1.9
34 | CC(C)S(=O)(=O)C(C)C | 5.1 | 0.35 | -8.65 | 11.7% | -13.6 | -5.85
35 | COc1ccc(OC)c2cc(C3(C)SCCCS3)ccc12 | -9 | 9.35 | 19.2 | 15.3% | 13.2 | -12.2
36 | O=C(OCCO)C1CC2CC1C1(C2)OCCO1 (stereo unspecified) | -2 | -13.2 | 13.9 | -12.1% | 42 | 0.5
37 | COc1ccc(C2=C/C(=C/c3cccc(OC)c3OC)C(=O)O2)cc1 | -10.6 | 0.65 | 11.9 | -30.9% | -11.2 | -5.35
38 | CS(=O)(=O)OCCN1C(=O)CNC1=O | 4.6 | 8.35 | -9.45 | -27.8% | 9.55 | -2.7
39 | C[N+](C)(C)CCc1ccccc1 | 1.9 | -3.15 | -0.85 | -26.4% | -12.9 | 16.1
40 | CCCc1nc(N)nc(C(=O)Nc2cccc(C(F)(F)F)c2)c1CC | -15.2 | -19.4 | 5.1 | 4.05% | 2.15 | -8.25
41 | O=C(Nc1ccccc1)c1cccc(F)c1 | -2.9 | -20.8 | -6.25 | 9.1% | -19.4 | 7.6
